Screening data from PubChem.
This excerpt belongs to a sample that is enriched for hits.
CD40 NFkB inh: inhibitors of CD40-induced NF-kB signaling, primary screen, BL2 cells, luciferase reporter, single point; CD40L-induced, 4 h; inhibition, % at 10 µM; 83,000 compounds, 0.94% hits;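 active = mean inhibition of at least 50% with a set share of replicates also reaching that level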;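 note: 0% = neutral control wells and 100% = IKK inhibitor VII at 50 µM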
An asterisk follows results filed as active; ! = repeats disagree; [ ] = remark or other dose.

SMILES | CD40 NFkB inh
C[C@H]1CN([C@@H](C)CO)C(=O)CCCn2cc(nn2)CO[C@@H]1CN(C)C(=O)Oc1ccc2ccccc2c1 | 4[25 µM]
CN1CCC2(c3cccc(O)c3)Cc3nc4ccccc4cc3CC2C1 (stereo not drawn) | 3[25 µM]
CC(C)C1(NC(=O)C2CC3c4cccc5[nH]cc(c45)CC3N(C)C2)OC2(O)C3CCCN3C(=O)C(Cc3ccccc3)N2C1=O (stereo not drawn) | 1[25 µM]
CC(=O)OCC12CC(OC(=O)CC(C)C)C(C)=CC1OC1C(O)C(OC(C)=O)C2(C)C12CO2 (stereo not drawn) | 65*
CC(C)NC(=O)N1[C@@H]2c3ccc(-c4cccc(C(=O)N(C)C)c4)c(=O)n3C[C@H]1[C@H](CO)[C@H]2C(=O)O | -11[25 µM]
COC(=O)[C@H]1[C@H](CO)[C@H]2Cn3c(ccc(-c4ccccc4F)c3=O)[C@@H]1N2Cc1cccnc1 | -11[25 µM]
CCCNC(=O)N1[C@@H]2Cn3c(ccc(-c4ccccc4OC)c3=O)[C@H]1[C@@H](C(=O)OC)[C@@H]2CO | -6[25 µM]
C=CCN1CCC23c4c5ccc(O)c4OC2C(=O)CCC3(O)C1C5 (stereo not drawn) | -4[25 µM]
Cn1ncnc2c(=O)n(C)c(=O)nc1-2 | 86*
COc1ccc(CC2C(=O)NC(C)C(=O)N(C)C3C(=O)N(C)C(Cc4ccc(O)c(c4)Oc4ccc(cc4)C3O)C(=O)NC(C)C(=O)NC(C)C(=O)N2C)cc1 (stereo not drawn) | 124*
CN1[C@@H]2CNc3ccccc3[C@@H]2[C@@H]1CO | 5[25 µM]
CC1=CC2OC3CC4OC(=O)C=CC=CC(C(C)O)OCC(O)C5(C)OC5C(=O)OCC2(CC1O)C4(C)C31CO1 (stereo not drawn) | 86*
O=C(Cc1ccccn1)N1CCCCN2[C@H](CO)[C@H](c3ccc(Br)cc3)[C@@H]2C1 | 3[25 µM]
c1ccc(Cn2ccnc2)cc1 | 1
CS(=O)(=O)N1C[C@@H]2N[C@H](C1)C2c1ccc(Br)cc1 (stereo partly drawn) | -4
COC(=O)[C@H]1[C@H](CO)[C@H]2Cn3c(ccc(-c4cncnc4)c3=O)[C@@H]1N2S(=O)(=O)c1ccccc1C | -10[25 µM]
O=C(O)[C@@H]1[C@@H](CO)[C@@H]2Cn3c(ccc(-c4cccnc4)c3=O)[C@H]1N2C(=O)Nc1cc(F)ccc1F | 1[25 µM]
CC(C)=CCCN1CCC(NC(=O)[C@](O)(c2ccccc2)C2CCCC2)CC1 | -2[25 µM]
COc1ccc(C#Cc2ccc([C@@H]3[C@H](CO)N4CCCCN(C(=O)Cc5ccccc5)C[C@@H]34)cc2)cc1 | -27
CC(=O)N1C[C@@H]2C(c3ccccc3)[C@H](C1)N2CC1CC1 (stereo partly drawn) | -1
CCCCC1C(=O)NC(=S)N(C)C1=O (stereo not drawn) | 33*
CC1CC(C)(O)CC(C(O)CC2CC(=O)NC(=O)C2)C1=O (stereo not drawn) | 96*
C/C=C/c1ccc([C@@H]2[C@@H](CO)N3CCCCN(C(=O)Cc4cccnc4)C[C@@H]23)cc1 | 3[25 µM]
C[C@]12CC[C@H]3[C@@H](CCC4=CC(=O)CC[C@@]43C)[C@@H]1CC[C@H]2O | 1[25 µM]
CC(C)NC(=O)N1C[C@@H]2C(c3ccccc3)[C@H](C1)N2CC1CC1 (stereo partly drawn) | -3
SMILES | CD40 NFkB inh
O=C(Cc1ccncc1)N1CCCCN2[C@H](CO)[C@@H](c3ccc(C#Cc4ccccc4F)cc3)[C@@H]2C1 | -21[25 µM]
C[C@]12CCC3C(CC[C@H]4C[C@@H](O)CC[C@]34C)C1C[C@@H](O)[C@@H]2O (stereo partly drawn) | 1
CN(C)CC#Cc1ccc([C@@H]2[C@H](CO)N3CCCCN(C(=O)Cc4ccccn4)C[C@@H]23)cc1 | -7[25 µM]
O=[N+]([O-])c1ccc(N2CCCCC2)c2ncccc12 | -8
O=C1CNC[C@H]2[C@H](c3ccc(Br)cc3)[C@@H](CO)N12 | -6[25 µM]
COC(=O)[C@@H]1[C@@H](CO)[C@@H]2Cn3c(ccc(-c4ccccc4F)c3=O)[C@H]1N2Cc1cccnc1 | -6[25 µM]
COC(=O)[C@H]1[C@H](CO)[C@H]2Cn3c(ccc(-c4cccc(F)c4)c3=O)[C@@H]1N2C(=O)CC1CC1 | 2[25 µM]
C=CCN1[C@@H]2CN(C(C)=O)C[C@H]1C2c1ccccc1 (stereo partly drawn) | -6
N#CC(C#N)=NNc1cccc(Cl)c1 | 75*[25 µM]
CC1CCOC(=O)C=CC=CC(=O)OC2CC3OC4C5OC5(C)C(O)CC4(COC(=O)C1O)C2(C)C31CO1 (stereo not drawn) | 95*
c1ccc(CC(c2ccccc2)N2CCCCC2)cc1 (stereo not drawn) | -3[25 µM]
CCN(CCCl)c1cc(CN(C)C)cc(NC(=O)c2ccc(C(=O)Nc3cc(CN(C)C)cc(N(CC)CCCl)c3)cc2)c1 | 108*
O=C(C1CC1)N1C[C@@H]2N[C@H](C1)C2c1ccc(-c2cncnc2)cc1 (stereo partly drawn) | -1
N#Cc1c(Br)n(C2OC(CO)C(O)C2O)c2ncnc(N)c12 (stereo not drawn) | 83*
NC(=O)c1c(Br)n(C2OC(CO)C(O)C2O)c2ncnc(N)c12 (stereo not drawn) | 56*
CN1[C@@H]2CN(CC(F)(F)F)C[C@H]1C2c1ccc(Br)cc1 (stereo partly drawn) | 13
Oc1ccc2c3c1OC1c4[nH]c5ccccc5c4CC4(O)C(C2)N(CC2CC2)CCC314 (stereo not drawn) | -18[25 µM]
CC(C)NC(=O)N1C[C@@H]2C(c3ccccc3)[C@H](C1)N2C (stereo partly drawn) | 13
C/C=C/c1ccc(C2[C@H]3CNC[C@@H]2N3CC2CC2)cc1 (stereo partly drawn) | -5[25 µM]
CN1C[C@@H]2N[C@H](C1)C2c1ccc(Br)cc1 (stereo partly drawn) | 0
CN1[C@@H]2CN(S(C)(=O)=O)C[C@H]1C2c1ccccc1 (stereo partly drawn) | 4
C[C@@H]1CN([C@H](C)CO)C(=O)CCCn2cc(nn2)CO[C@@H]1CN(C)C(=O)Oc1ccc2ccccc2c1 | 4[25 µM]
COc1cc2cc(C(=O)N3CC(COS(C)(=O)=O)c4ccc(O)cc43)[nH]c2c(OC)c1OC (stereo not drawn) | 91*
C/C=C/c1ccc(C2[C@@H]3CN(Cc4cocn4)C[C@H]2N3)cc1 (stereo partly drawn) | -7[25 µM]
C=CCN1[C@@H]2CN(CC(F)(F)F)C[C@H]1C2c1ccc(Br)cc1 (stereo partly drawn) | -7
SMILES | CD40 NFkB inh
COC(=O)[C@H]1[C@H](CO)[C@H]2Cn3c(ccc(-c4cccc(F)c4)c3=O)[C@@H]1N2Cc1cccnc1 | -18[25 µM]
CN(C)CC#Cc1ccc([C@@H]2[C@@H](CO)N3CCCCN(C(=O)Cc4ccccn4)C[C@H]23)cc1 | -5[25 µM]
C[C@H](CO)N1C[C@H](C)[C@@H](CN(C)C(=O)Oc2cccc3ccccc23)OCc2cnnn2CCCC1=O | -6[25 µM]
O=C(Nc1cccc(Cl)c1)OC1CN2CCC1CC2 (stereo not drawn) | -51
Cc1ccc(OC(=O)N(C)C[C@H]2OCc3ccccc3-c3c(n(C)c4ccccc34)C(=O)N([C@@H](C)CO)C[C@H]2C)cc1 | 12[25 µM]
C=CCN1CCC23c4c5ccc(O)c4OC2/C(=N\NC(=O)c2ccccc2)CCC3(O)C1C5 (stereo not drawn) | -12[25 µM]
CCNC(=O)[C@H]1O[C@@H](n2cnc3c(N)ncnc32)[C@H](O)[C@@H]1O | 3
O=C1NC2C(=CC(O)C(O)C2O)c2cc3c(c(O)c21)OCO3 (stereo not drawn) | 108*
COC(=O)[C@H]1[C@H](CO)[C@H]2Cn3c(cccc3=O)[C@@H]1N2CCc1ccccc1 | 0[25 µM]
